# What was measured:
# Test in all cases: DAPPL (digital affinity profiling via proximity ligation, sequencing); 10 mM Tris-HCl pH 7.5, 50 mM NaCl, 1 mM DTT, 4% glycerol, room temperature, 30 min; GST-TFs on glutathione beads, 16-mer random dsDNA library, 0.1% formaldehyde crosslink after washing; high values mean tight binding
# FLI1 = molecular target: T1, FLI1 (Homo sapiens, UniProt Q01543 1-452); conditions: protein: recombinant; tags: N-terminal GST; dsDNA, one strand shown
# T1 sequence: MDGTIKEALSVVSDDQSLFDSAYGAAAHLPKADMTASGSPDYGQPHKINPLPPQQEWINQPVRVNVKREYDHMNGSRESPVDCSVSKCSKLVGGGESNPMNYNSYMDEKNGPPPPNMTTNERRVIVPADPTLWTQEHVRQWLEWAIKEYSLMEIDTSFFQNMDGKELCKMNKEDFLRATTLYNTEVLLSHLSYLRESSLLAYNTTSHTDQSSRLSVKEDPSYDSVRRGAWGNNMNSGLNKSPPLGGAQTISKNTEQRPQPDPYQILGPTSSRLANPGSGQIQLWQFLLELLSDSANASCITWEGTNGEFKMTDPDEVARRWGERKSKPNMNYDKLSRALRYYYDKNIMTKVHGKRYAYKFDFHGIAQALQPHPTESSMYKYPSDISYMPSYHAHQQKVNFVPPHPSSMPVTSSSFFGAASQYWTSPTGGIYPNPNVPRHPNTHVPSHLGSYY
# Method in brief: (§1)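 A tag-only sample was pooled with DNA-barcoded human transcription factors that had been expressed in yeast as GST fusions and captured on glutathione beads. The pools were incubated for 30 min at room temperature with 200 nmole of a random double-stranded 16-mer DNA library in Tris/NaCl/DTT/glycerol buffer, then washed, crosslinked with 0.1% formaldehyde, proximity-ligated (BsaI/T4 ligase, 1 h, 37 °C), PCR-amplified and sequenced on an Illumina NextSeq500. Binding signal is each hexamer's read frequency for a factor divided by its frequency for the tag-only sample.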
# ELK1 = molecular target: T2, ELK1 (Homo sapiens, UniProt P19419 1-428); conditions: protein: recombinant; tags: N-terminal GST; dsDNA, one strand shown
# T2 sequence: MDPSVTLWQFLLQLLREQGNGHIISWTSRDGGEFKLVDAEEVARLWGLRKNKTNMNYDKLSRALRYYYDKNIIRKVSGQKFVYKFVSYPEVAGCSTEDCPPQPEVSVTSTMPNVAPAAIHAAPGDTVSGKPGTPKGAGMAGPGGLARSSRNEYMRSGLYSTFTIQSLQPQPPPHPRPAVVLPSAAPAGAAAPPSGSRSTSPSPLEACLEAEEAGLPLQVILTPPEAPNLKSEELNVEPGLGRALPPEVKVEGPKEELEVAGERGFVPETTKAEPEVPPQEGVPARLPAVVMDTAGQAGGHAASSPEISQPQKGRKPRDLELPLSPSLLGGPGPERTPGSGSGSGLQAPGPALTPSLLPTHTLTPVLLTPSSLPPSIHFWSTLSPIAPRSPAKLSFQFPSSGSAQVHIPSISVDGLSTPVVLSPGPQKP
# Method in brief: as §1
# GABPA = molecular target: T3, GABPA (Homo sapiens, UniProt Q06546 1-454); conditions: protein: recombinant; tags: N-terminal GST; dsDNA, one strand shown
# T3 sequence: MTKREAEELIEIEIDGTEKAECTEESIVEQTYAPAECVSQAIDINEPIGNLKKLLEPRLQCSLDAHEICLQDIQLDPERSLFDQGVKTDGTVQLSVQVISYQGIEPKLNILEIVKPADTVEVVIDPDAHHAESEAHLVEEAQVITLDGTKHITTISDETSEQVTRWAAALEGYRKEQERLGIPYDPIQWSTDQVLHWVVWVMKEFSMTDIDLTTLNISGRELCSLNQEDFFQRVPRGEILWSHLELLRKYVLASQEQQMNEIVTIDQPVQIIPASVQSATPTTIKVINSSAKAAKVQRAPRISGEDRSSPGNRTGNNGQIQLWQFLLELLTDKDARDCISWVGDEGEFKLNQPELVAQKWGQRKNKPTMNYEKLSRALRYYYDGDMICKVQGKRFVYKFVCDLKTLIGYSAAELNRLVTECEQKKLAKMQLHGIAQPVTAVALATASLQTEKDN
# Method in brief: as §1
# ERG = molecular target: T4, ERG (Homo sapiens, UniProt P11308 1-479); conditions: protein: recombinant; tags: N-terminal GST; dsDNA, one strand shown
# T4 sequence: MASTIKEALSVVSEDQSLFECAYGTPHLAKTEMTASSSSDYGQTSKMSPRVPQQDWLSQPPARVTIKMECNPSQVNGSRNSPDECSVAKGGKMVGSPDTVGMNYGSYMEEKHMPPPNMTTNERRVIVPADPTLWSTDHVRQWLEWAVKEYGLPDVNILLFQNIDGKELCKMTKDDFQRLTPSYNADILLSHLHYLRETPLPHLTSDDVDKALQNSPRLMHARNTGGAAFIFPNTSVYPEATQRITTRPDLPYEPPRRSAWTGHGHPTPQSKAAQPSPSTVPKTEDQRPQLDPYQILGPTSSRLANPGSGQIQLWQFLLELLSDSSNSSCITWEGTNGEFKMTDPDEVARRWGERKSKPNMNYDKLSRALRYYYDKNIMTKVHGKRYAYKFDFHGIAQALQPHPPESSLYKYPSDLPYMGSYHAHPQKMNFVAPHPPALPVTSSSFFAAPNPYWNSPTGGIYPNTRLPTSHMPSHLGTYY
# Method in brief: as §1
# ELF1 = ELF1 (Homo sapiens, UniProt P32519 1-619); conditions: protein: recombinant; tags: N-terminal GST; dsDNA, one strand shown
# Method in brief: as §1
# EHF = molecular target: T5, EHF (Homo sapiens, UniProt Q9NZC4 1-300); conditions: protein: recombinant; tags: N-terminal GST; dsDNA, one strand shown
# T5 sequence: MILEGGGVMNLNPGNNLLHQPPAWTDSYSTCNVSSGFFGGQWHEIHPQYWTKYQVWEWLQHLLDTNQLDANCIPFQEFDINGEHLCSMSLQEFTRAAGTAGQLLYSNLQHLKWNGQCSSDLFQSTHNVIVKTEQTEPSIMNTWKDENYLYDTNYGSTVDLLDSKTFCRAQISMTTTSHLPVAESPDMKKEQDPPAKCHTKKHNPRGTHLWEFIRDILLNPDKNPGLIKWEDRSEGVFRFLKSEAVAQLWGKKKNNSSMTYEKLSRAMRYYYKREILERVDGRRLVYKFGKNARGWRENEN
# Method in brief: as §1
# SPI1 = SPI1 (Homo sapiens, UniProt P17947 1-270); conditions: protein: recombinant; tags: N-terminal GST; dsDNA, one strand shown
# Method in brief: as §1
# SPIB = SPIB (Homo sapiens, UniProt Q01892 1-262); conditions: protein: recombinant; tags: N-terminal GST; dsDNA, one strand shown
# Method in brief: as §1
# ELK3 = molecular target: T6, ELK3 (Homo sapiens, UniProt P41970 1-407); conditions: protein: recombinant; tags: N-terminal GST; dsDNA, one strand shown
# T6 sequence: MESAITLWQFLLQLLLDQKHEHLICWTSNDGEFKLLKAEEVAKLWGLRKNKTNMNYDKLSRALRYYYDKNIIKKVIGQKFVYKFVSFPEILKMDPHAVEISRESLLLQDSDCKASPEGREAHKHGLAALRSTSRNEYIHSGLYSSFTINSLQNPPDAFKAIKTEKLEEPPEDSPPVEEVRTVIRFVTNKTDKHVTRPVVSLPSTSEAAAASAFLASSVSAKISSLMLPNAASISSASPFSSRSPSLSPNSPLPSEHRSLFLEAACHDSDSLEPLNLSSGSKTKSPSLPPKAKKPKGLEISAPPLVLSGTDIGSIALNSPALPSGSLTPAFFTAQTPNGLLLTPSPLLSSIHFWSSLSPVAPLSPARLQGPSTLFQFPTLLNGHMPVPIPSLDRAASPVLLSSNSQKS
# Method in brief: as §1
# FEV = molecular target: T7, FEV (Homo sapiens, UniProt Q99581 1-238); conditions: protein: recombinant; tags: N-terminal GST; dsDNA, one strand shown
# T7 sequence: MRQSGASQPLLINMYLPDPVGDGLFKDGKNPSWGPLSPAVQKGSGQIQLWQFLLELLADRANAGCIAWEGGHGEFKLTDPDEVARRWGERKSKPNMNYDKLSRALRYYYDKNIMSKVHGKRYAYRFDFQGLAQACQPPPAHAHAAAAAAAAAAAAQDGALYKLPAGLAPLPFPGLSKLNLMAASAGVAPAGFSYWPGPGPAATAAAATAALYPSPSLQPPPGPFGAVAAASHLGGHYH
# Method in brief: as §1
# ETV5 = ETV5 (Homo sapiens, UniProt P41161 1-510); conditions: protein: recombinant; tags: N-terminal GST; dsDNA, one strand shown
# Method in brief: as §1
# HSF1 = HSF1 (Homo sapiens, UniProt Q00613 1-529); conditions: protein: recombinant; tags: N-terminal GST; chain copies: 3; dsDNA, one strand shown
# Method in brief: as §1
# SPIC = molecular target: T8, SPIC (Homo sapiens, UniProt Q8N5J4 1-248); conditions: protein: recombinant; tags: N-terminal GST; dsDNA, one strand shown
# T8 sequence: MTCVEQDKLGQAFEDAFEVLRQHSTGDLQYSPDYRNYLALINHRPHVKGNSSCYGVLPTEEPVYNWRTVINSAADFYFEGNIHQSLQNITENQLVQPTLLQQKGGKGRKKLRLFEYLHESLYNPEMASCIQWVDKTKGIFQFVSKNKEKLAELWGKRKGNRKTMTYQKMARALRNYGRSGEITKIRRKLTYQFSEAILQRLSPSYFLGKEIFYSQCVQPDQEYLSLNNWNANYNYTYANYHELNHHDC
# Method in brief: as §1
# ELF4 = ELF4 (Homo sapiens, UniProt Q99607 1-663); conditions: protein: recombinant; tags: N-terminal GST; dsDNA, one strand shown
# Method in brief: as §1
# ELK4 = molecular target: T9, ELK4 (Homo sapiens, UniProt P28324-2 1-405); conditions: protein: recombinant; tags: N-terminal GST; dsDNA, one strand shown
# T9 sequence: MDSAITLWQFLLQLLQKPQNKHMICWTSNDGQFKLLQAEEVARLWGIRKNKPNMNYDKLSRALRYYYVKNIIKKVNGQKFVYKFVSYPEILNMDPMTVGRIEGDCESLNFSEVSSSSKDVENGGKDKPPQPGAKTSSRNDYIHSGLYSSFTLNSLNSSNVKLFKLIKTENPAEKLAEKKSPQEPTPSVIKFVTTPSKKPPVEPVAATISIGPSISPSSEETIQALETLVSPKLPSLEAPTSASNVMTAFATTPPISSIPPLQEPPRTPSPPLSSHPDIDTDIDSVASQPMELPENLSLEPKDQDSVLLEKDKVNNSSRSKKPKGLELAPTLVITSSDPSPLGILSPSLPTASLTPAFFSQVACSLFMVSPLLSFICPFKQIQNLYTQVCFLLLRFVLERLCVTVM
# Method in brief: as §1
# ETV2 = molecular target: T10, ETV2 (Homo sapiens, UniProt O00321 1-342); conditions: protein: recombinant; tags: N-terminal GST; dsDNA, one strand shown
# T10 sequence: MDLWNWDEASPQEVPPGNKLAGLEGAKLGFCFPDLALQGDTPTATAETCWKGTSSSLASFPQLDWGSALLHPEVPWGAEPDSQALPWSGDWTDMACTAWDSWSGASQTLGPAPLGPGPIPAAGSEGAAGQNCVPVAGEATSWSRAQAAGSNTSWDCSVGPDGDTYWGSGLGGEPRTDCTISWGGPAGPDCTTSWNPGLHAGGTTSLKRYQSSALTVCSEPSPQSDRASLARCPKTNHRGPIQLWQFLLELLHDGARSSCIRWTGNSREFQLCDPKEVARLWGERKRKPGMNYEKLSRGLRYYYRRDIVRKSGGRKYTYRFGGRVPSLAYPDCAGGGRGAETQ
# Method in brief: as §1
# ELF3 = molecular target: T11, ELF3 (Homo sapiens, UniProt P78545 1-371); conditions: protein: recombinant; tags: N-terminal GST; dsDNA, one strand shown
# T11 sequence: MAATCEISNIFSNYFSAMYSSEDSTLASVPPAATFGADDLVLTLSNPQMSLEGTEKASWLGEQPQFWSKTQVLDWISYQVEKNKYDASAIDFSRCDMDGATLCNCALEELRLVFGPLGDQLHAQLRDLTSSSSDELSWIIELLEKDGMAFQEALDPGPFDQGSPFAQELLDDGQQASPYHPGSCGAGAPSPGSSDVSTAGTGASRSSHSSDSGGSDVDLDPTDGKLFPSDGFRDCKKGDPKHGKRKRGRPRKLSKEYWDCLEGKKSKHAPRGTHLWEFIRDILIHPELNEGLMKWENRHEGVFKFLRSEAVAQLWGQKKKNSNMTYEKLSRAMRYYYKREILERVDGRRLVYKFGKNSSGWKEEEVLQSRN
# Method in brief: as §1
# CRX = CRX (Homo sapiens, UniProt O43186 1-299); conditions: protein: recombinant; tags: N-terminal GST; dsDNA, one strand shown
# Method in brief: as §1
# ETV1 = ETV1 (Homo sapiens, UniProt P50549 1-477); conditions: protein: recombinant; tags: N-terminal GST; dsDNA, one strand shown
# Method in brief: as §1
# Chain of SPIB (Q01892 whole entry): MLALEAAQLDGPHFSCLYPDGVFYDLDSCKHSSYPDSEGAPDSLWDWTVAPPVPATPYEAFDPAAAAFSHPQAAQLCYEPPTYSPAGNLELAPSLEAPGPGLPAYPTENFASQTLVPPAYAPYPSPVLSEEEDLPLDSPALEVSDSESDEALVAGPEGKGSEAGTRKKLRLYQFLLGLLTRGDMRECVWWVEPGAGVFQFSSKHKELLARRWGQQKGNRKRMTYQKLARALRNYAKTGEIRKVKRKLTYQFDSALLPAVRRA
# Chain of HSF1 (Q00613 whole entry): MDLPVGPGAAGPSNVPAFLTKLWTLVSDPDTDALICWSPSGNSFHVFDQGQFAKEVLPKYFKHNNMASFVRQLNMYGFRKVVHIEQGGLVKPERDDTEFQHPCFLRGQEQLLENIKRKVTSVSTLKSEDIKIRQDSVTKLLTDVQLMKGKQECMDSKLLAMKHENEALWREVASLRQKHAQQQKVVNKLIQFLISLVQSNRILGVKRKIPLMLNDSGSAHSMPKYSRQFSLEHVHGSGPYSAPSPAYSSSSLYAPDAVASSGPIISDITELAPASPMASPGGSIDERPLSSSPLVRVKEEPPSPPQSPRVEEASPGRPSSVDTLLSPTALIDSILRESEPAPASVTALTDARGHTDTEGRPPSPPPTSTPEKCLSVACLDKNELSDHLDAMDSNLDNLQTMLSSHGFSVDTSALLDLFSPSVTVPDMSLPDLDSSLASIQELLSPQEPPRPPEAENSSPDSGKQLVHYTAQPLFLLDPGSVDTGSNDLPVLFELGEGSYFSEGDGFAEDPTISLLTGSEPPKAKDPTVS
# Chain of ETV1 (P50549 whole entry): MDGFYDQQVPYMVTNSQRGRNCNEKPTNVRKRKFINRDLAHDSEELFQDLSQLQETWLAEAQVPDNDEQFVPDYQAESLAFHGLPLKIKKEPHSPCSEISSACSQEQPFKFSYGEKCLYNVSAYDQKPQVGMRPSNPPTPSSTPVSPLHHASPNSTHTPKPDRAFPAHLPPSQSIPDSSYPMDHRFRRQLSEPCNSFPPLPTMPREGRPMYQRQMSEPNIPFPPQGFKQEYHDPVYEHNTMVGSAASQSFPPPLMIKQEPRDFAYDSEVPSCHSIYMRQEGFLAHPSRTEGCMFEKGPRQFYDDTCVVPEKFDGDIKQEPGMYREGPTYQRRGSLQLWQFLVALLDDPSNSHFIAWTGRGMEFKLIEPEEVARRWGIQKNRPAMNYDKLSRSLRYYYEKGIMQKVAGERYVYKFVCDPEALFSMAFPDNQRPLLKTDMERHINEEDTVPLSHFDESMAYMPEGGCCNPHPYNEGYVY
# Chain of ETV5 (P41161 whole entry): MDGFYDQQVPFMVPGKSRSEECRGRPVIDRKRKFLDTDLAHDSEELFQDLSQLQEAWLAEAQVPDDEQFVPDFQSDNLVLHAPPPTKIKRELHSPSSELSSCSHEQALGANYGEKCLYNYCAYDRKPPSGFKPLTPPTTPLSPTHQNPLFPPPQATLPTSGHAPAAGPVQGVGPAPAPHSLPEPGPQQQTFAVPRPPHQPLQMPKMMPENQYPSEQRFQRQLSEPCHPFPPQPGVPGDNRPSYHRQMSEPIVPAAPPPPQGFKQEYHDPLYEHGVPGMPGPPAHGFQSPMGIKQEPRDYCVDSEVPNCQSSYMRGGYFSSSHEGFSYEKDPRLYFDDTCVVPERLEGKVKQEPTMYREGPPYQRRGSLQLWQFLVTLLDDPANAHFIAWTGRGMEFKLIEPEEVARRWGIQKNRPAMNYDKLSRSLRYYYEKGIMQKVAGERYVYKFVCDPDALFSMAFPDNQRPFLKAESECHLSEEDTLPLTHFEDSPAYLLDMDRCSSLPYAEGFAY
# Chain of ELF1 (P32519 whole entry): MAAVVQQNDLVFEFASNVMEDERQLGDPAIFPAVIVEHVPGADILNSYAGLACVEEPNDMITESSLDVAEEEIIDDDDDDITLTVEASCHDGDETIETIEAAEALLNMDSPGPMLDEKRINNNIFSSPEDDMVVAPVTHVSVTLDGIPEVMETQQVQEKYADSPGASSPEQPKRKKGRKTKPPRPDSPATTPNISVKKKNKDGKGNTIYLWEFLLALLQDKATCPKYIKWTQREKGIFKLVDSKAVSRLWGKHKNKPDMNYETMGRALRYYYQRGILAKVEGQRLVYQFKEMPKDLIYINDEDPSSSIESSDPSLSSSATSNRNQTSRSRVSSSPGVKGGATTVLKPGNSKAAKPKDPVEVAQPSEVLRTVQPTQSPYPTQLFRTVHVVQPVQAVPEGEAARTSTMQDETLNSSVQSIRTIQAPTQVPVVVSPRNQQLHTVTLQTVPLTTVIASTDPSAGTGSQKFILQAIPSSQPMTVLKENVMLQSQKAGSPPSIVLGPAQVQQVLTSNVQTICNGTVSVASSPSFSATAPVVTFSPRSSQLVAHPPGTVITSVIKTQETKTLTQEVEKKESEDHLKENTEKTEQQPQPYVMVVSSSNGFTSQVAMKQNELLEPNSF
# Chain of ELF4 (Q99607 whole entry): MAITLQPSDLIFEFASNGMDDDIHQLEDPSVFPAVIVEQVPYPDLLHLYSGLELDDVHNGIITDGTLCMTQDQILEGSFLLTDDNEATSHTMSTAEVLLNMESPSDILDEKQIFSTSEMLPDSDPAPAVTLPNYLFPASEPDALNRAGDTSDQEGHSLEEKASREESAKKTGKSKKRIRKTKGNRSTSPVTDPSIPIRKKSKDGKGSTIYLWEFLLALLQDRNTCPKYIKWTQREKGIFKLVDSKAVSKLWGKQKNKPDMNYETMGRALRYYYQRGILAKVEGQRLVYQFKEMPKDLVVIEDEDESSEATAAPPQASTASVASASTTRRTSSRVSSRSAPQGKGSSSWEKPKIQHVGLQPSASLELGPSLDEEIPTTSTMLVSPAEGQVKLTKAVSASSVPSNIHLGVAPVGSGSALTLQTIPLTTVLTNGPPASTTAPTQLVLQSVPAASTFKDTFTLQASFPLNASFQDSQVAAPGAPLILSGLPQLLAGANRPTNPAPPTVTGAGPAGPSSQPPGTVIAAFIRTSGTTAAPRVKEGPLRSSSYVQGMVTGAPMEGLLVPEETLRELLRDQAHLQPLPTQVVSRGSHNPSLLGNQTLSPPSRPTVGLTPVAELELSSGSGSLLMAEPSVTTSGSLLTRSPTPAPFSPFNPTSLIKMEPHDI
# Chain of CRX (O43186 whole entry): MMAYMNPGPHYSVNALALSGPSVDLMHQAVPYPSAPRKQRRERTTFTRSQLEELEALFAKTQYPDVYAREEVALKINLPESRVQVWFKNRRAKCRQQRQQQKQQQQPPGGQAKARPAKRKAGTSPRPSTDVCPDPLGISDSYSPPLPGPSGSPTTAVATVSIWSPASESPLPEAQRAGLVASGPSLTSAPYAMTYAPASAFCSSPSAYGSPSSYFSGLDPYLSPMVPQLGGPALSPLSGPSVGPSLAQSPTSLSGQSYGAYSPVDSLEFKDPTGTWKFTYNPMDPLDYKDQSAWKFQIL
sequence,measurement,setting,value
TTTGTC,binding signal,FLI1,"1.35 fold enrichment (6-mer frequency, TF over GST control)"
same,binding signal,ELK1,"1.21 fold enrichment (6-mer frequency, TF over GST control)"
same,binding signal,GABPA,"1.19 fold enrichment (6-mer frequency, TF over GST control)"
same,binding signal,ERG,"1.19 fold enrichment (6-mer frequency, TF over GST control)"
same,binding signal,ELF1,"1.26 fold enrichment (6-mer frequency, TF over GST control)"
same,binding signal,EHF,"1.24 fold enrichment (6-mer frequency, TF over GST control)"
same,binding signal,SPI1,"1.23 fold enrichment (6-mer frequency, TF over GST control)"
same,binding signal,SPIB,"1.16 fold enrichment (6-mer frequency, TF over GST control)"
same,binding signal,ELK3,"1.18 fold enrichment (6-mer frequency, TF over GST control)"
same,binding signal,FEV,"1.19 fold enrichment (6-mer frequency, TF over GST control)"
same,binding signal,ETV5,"1.15 fold enrichment (6-mer frequency, TF over GST control)"
same,binding signal,HSF1,"1.11 fold enrichment (6-mer frequency, TF over GST control)"
same,binding signal,SPIC,"1.16 fold enrichment (6-mer frequency, TF over GST control)"
same,binding signal,ELF4,"1.18 fold enrichment (6-mer frequency, TF over GST control)"
same,binding signal,ELK4,"1.23 fold enrichment (6-mer frequency, TF over GST control)"
same,binding signal,ETV2,"1.16 fold enrichment (6-mer frequency, TF over GST control)"
same,binding signal,ELF3,"1.27 fold enrichment (6-mer frequency, TF over GST control)"
same,binding signal,CRX,"1.29 fold enrichment (6-mer frequency, TF over GST control)"
same,binding signal,ETV1,"1.14 fold enrichment (6-mer frequency, TF over GST control)"

# — publication PMC7862700, “An all-to-all approach to the identification of sequence-specific readers for epigenetic DNA modifications on cytosine”
